Test [1] has as its target Tumor susceptibility gene 101 protein (Homo sapiens) (UniProt Q99816). Nature of the test: qHTS Assay for Iinhibitors of HIV-1 Budding by Blocking the Interaction of PTAP/TSG101: Hit Validation (AID 651600). Also: % is scaled to controls: 0 for no effect and ±100 for the full control effect; nearly all actives have a fitted effect of over 70% in size. Summed up:
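Displacement of a FITC-labeled PTAP-motif peptide (50 nM) from the Tsg101 binding domain (10 uM) was monitored by fluorescence polarization after a 20 min room-temperature incubation.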

Test [2] concerns the target Rap guanine nucleotide exchange factor 3 (Homo sapiens) (UniProt O95398). Nature of the test: Confirmatory qHTS for antagonist of cAMP-regulated guanine nucleotide exchange factor 3 (EPAC1) (AID 1645880). Also: nearly all actives have a fitted effect of over 55% in size. Also: potency is read from the fitted curve at half-maximal effect.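 As to activity, negative = inhibition: plate controls were DMSO only for no effect and full effect of the ATA control for full effect.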 To be noted: EPAC1 Rap1B-BODIPY-GDP exchange, fluorescence; activity, negative = inhibition: at 115 µM (top of the series). The gist of the method:
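Nucleotide exchange uses 100 nM EPAC1, 250 nM RAP1B-BODIPY-GDP and 50 uM GDP, with compounds in a concentration-titration series. After 5 min at room temperature, fluorescence (480 nm ex/540 nm em) is read every 5 min for 30 min. Data are normalized to control ATA and DMSO.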
A general note: Quantitative high-throughput screening tests each substance at several concentrations.

Test [3] has the same target. Nature of the test: Confirmatory qHTS for agonist of cAMP-regulated guanine nucleotide exchange factor 3 (EPAC1) (AID 1645881).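 Also: EPAC1 catalysed release of BODIPY-GDP from Rap1B seen as fluorescence loss; 100% = effect of cAMP agonist control; nearly all actives have a fitted effect of over 75% in size.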
The target of test [4] is Rap guanine nucleotide exchange factor 4 (Homo sapiens) (UniProt Q8WZA2). Nature of the test: Confirmatory qHTS for agonist of cAMP-regulated guanine nucleotide exchange factor 4 (EPAC2) (AID 1645884).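 Also: nucleotide exchange releases bodipy-GDP from Rap1 and this lowers its fluorescence; % is scaled to controls: 0 for no effect and ±100 for the full control effect; nearly all actives have a fitted effect of over 65% in size.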
Chain of Rap guanine nucleotide exchange factor 4 (Homo sapiens) (Q8WZA2 whole entry, looked up): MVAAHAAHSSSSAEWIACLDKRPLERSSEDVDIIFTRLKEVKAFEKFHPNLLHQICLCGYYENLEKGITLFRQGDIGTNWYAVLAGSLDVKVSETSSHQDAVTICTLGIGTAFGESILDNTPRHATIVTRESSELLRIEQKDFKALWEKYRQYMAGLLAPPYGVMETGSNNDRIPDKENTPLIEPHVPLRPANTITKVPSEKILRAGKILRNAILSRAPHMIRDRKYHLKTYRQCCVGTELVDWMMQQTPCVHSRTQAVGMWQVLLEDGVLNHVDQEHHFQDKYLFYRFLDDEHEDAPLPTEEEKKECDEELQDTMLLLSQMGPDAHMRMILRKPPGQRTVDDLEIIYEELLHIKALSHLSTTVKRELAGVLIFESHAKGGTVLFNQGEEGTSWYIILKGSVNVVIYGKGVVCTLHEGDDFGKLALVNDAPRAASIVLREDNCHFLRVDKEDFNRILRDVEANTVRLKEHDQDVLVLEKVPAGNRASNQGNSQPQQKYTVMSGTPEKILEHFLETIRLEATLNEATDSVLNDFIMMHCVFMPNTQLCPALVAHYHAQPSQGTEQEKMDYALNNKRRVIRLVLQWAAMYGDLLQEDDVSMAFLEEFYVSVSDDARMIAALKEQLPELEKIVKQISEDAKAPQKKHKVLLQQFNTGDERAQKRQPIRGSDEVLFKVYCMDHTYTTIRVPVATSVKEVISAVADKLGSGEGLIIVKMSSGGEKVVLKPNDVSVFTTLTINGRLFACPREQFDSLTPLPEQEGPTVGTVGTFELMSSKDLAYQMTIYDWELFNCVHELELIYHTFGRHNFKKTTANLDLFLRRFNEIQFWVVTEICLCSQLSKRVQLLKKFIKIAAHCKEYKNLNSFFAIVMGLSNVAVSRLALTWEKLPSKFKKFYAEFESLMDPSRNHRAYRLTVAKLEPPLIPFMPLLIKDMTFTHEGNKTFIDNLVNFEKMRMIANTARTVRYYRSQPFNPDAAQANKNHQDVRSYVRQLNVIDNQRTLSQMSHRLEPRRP
The target is the same in test [5]. Nature of the test: Confirmatory qHTS for antagonist of cAMP-regulated guanine nucleotide exchange factor 4 (EPAC2) (AID 1645885). Also: nearly all actives have a fitted effect of over 25% in size.
The target of test [6] is Rap guanine nucleotide exchange factor 3 (Homo sapiens) (UniProt O95398). Nature of the test: Counterscreen qHTS for antagonist of cAMP-regulated guanine nucleotide exchange factor 3 (EPAC1) (AID 1645888).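 Also: fluorescence loss as bound BODIPY-GDP is released from Rap1B; % of control where 0% means no effect.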 Summed up:
(§1)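 Rap1B-BODIPY-GDP 250 nM + GDP 50 uM; cpds 7-pt, final 9.74 nM–152 uM (activator mode) or from 7.32 nM upwards (inhibitor mode); RT; FI 480/540 nm at 5 and 30 min, then ± cAMP, reread.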
On the technique in general: Counterscreens check selectivity or assay interference.

Test [7] has the same target. Briefly: Counterscreen qHTS for agonist of cAMP-regulated guanine nucleotide exchange factor 3 (EPAC1) (AID 1645889). Also: nearly all actives have a fitted effect of over 40% in size. Also: potency is read from the fitted curve at half-maximal effect. As to activation: % of control where 0% means no effect. Summed up: as §1
Test [8] can be described thus: AP1 Signaling Pathway (AID 357; active = well fitted curve in either direction with a large enough effect, not every such curve was filed as active;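 also: ME-180 reporter cells stimulated with EGF at its EC50 level; % is scaled to controls: 0 for no effect and ±100 for the full control effect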). Particulars: ME-180 AP-1-bla reporter, EGF-induced, beta-lactamase ratio, 5 h; at 7.69 µM (top of the series) unless noted. Summed up: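 Titration-series screen for positive or negative modulators of EC50 EGF-induced signaling in ME-180 cells carrying an AP-1-driven beta-lactamase reporter. After 5 hours at 37 degrees Celsius, CCF4 460nm/530nm emission ratio gave %Activity; AC50 values derived.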

A short description of test [9]: NFAT Signaling Pathway (AID 444; active = well fitted curve in either direction with a large enough effect, not every such curve was filed as active;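 also: carbachol stimulus at about its EC50 of 1 µM final; % is scaled to controls: 0 for no effect and ±100 for the full control effect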). To be noted: Jurkat NFAT-bla M1, carbachol, beta-lactamase ratio, 5 h; at 7.69 µM (top of the series) unless noted. Summed up:
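Read-out: CCF4 FRET ratio (460 nm/530 nm) after 1 h RT dye loading, used for %activity and AC50 from titration series. Cells: Jurkat NFAT-β-lactamase/M1 line, treated with compound plus 1 uM carbachol for 5 h, 37 °C.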

Test [10] can be described thus: Stat Signaling Pathway (AID 446; active = well fitted curve in either direction with a large enough effect, not every such curve was filed as active;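 also: ME-180 cervical cancer cells given 40 pM IL-6 alongside compound; SIE-controlled beta-lactamase reporter measured as 460/530 nm FRET emission ratio; % is scaled to controls: 0 for no effect and ±100 for the full control effect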). The gist of the method: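 Reporter line: ME-180 cervical carcinoma, SIE-beta-lactamase. Treatment: compound with 40 pM IL-6, 5 hrs, 37 C, in low-serum OPTI-MEM with 10 mM HEPES pH 7.3. Detection: 460/530 nm fluorescence.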
For test [11], the target named is Glucocorticoid receptor (Homo sapiens) (UniProt P04150). Nature of the test: GR-GFP Redistribution (AID 450;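 active = compounds whose dose series gives a full or clear partial fitted curve of increased nuclear translocation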; also: potency is read from the fitted curve at half-maximal effect). To be noted: U2OS GR-GFP nuclear translocation, laser cytometry, 2 h.
Chain of Glucocorticoid receptor (Homo sapiens) (P04150 whole entry, looked up): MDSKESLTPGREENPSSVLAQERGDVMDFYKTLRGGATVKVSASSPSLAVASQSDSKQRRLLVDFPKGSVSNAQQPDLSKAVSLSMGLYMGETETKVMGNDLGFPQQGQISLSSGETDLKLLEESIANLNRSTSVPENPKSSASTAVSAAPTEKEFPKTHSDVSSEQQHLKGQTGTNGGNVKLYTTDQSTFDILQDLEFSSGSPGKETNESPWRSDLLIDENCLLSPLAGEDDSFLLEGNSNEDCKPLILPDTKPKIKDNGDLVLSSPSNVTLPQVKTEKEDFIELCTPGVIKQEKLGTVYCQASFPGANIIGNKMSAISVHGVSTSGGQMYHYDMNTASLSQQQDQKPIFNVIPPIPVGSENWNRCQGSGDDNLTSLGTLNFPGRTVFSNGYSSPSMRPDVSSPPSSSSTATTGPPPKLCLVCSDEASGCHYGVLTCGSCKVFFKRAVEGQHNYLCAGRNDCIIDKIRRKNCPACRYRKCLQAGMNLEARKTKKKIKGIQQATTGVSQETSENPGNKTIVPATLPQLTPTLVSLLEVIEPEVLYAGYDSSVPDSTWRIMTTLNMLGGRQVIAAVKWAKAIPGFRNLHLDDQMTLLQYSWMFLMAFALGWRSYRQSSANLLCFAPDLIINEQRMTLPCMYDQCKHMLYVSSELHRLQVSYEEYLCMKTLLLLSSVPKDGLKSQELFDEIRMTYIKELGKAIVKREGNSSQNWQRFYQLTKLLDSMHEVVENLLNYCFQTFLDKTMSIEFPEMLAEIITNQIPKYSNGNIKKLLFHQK
The nature of test [12]: qHTS for Inhibitors of the vitamin D receptor (VDR): Hit Validation using a Texas Red Assay (AID 602201). Also: % is scaled to controls: 0 for no effect and ±100 for the full control effect. Summed up:
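After a 2-hour room-temperature incubation, polarization of Texas-Red emission was read (Ex 595 nm/Em 615 nm). Final mix contained 7 nM Texas Red, 1.5 uM VDR-LBD and LG19078.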

Test [13] deals with DNA polymerase iota (Homo sapiens) (UniProt Q9UNA4). Briefly: qHTS for Inhibitors of Polymerase Iota: Confirmatory Assay for Cherry-picked Compounds (AID 720496). Also: potency is read from the fitted curve at half-maximal effect. To be noted: Pol iota primer extension, TAMRA/BHQ fluorescence. The gist of the method:
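Step 1: 10 nM Pol iota with compound, 15 min, room temperature. Step 2: 50 nM final quenched DNA substrate added. Step 3: fluorescence (ex 525, em 598 nm) read at 0 and after 10 min.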

Test [14] addresses DNA polymerase kappa (Homo sapiens) (UniProt Q9UBT6). Nature of the test: qHTS for Inhibitors of Polymerase Kappa: Confirmatory Assay for Cherry-picked Compounds (AID 720501). Also: potency is read from the fitted curve at half-maximal effect. To be noted: purified Pol-kappa, fluorescent strand-displacement substrate. Summed up: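 Strand-displacement fluorescence read-out: TAMRA reporter released from a BHQ-2-quenched template, measured at 525/598 nm over a 10 min kinetic window. Substrate was 50 nM final; enzyme was 10 nM Pol-kappa, preincubated 15 min at room temperature with compound.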

Test [15] can be described thus: qHTS for Inhibitors of Plasmodium falciparum (DD2) proliferation (AID 504314).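 Also: parasite DNA measured by SYBR Green fluorescence after red cell lysis; plate controls were DMSO vehicle for no effect and artemisinin wells for full effect.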 The gist of the method: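 Infected RBCs, 0.3% parasitemia, 2.5% Hct; compound 72 h, 37C/5% CO2; lyse + SYBR Green I, RT overnight, dark; read ex485/em535; normalize to DMSO and artemisinin 0.29 uM.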
Test [16] is described as follows: qHTS for Inhibitors of Plasmodium falciparum (GB4) proliferation (AID 504315).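 Also: 0% = DMSO vehicle and -100% = 0.29 µM artemisinin control; nearly all actives have a fitted effect of over 50% in size.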 The gist of the method: (§2)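 Erythrocytes infected with P. falciparum line (0.3% parasitemia, 2.5% hematocrit final) incubated with compounds 72 h at 37 °C, 5% CO2; SYBR Green lysis buffer added, fluorescence read next day. Normalized to 0.29 uM artemisinin and DMSO.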
Test [17] in a line: qHTS for Inhibitors of Plasmodium falciparum (7G8) proliferation (AID 504316).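 Also: 0% = DMSO vehicle and -100% = 0.29 µM artemisinin full kill; nearly all actives have a fitted effect of over 65% in size.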 Summed up: as §2
A short description of test [18]: qHTS for Inhibitors of Plasmodium falciparum (HB3) proliferation (AID 504318).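 Also: 0% = DMSO vehicle and -100% = artemisinin control; nearly all actives have a fitted effect of over 60% in size.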 The gist of the method:
as §2

The nature of test [19]: qHTS for Inhibitors of Plasmodium falciparum (CP250) proliferation (AID 504320).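 Also: plate controls were DMSO vehicle for no effect and 0.29 µM artemisinin control for full effect.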 The gist of the method:
as §2

A number with no mark means an inactive call. Results filed as inconclusive are left out. Some of the results follow. Calls of active or inactive are those of the source. Unless noted, calls follow the shape of the dose curve; as a rule, active = well fitted curve in the direction sought with a large enough effect; inconclusive = small, poorly fitted or top-dose-only effect, or another doubt; inactive = no such curve, though single readings can be large; an effect the other way counts as inactive or inconclusive. A value given as a limit tells only on which side of the number the result lay.

Chain of Rap guanine nucleotide exchange factor 3 (Homo sapiens) (O95398 whole entry, looked up): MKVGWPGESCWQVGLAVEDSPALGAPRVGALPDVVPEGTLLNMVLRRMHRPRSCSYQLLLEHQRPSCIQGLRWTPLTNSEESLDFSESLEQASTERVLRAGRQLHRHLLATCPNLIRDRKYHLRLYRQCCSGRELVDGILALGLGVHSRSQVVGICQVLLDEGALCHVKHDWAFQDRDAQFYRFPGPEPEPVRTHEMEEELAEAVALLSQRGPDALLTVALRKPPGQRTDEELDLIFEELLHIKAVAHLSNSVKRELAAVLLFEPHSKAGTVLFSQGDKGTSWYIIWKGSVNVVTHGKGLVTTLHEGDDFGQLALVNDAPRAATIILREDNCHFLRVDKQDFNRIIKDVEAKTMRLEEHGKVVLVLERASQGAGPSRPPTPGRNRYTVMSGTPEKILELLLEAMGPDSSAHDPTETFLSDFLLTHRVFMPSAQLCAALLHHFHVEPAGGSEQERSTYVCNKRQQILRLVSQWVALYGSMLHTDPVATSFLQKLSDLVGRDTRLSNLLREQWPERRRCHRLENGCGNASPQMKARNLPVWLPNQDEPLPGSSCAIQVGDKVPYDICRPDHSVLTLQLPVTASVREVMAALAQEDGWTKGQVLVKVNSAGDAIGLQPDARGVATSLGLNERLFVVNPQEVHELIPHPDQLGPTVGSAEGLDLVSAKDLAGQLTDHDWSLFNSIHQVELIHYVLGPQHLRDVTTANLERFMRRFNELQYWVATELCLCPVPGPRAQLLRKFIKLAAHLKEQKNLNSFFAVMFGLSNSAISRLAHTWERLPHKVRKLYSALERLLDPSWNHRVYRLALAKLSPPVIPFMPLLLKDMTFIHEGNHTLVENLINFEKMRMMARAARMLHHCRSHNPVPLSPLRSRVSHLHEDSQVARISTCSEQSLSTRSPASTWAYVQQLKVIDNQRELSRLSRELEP
Chain of Tumor susceptibility gene 101 protein (Homo sapiens) (Q99816 whole entry, looked up, the tested form may be a part): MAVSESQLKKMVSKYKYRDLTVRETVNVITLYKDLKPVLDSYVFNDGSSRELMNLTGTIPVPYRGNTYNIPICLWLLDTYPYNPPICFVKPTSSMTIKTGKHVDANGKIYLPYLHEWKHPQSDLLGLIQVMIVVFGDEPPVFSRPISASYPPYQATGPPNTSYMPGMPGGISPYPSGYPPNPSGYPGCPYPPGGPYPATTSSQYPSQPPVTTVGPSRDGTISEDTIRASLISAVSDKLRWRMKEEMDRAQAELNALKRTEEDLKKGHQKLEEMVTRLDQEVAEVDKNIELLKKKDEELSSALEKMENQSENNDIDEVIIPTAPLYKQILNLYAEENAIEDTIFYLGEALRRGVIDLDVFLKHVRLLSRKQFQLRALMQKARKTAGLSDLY
Chain of DNA polymerase iota (Homo sapiens) (Q9UNA4 whole entry, looked up): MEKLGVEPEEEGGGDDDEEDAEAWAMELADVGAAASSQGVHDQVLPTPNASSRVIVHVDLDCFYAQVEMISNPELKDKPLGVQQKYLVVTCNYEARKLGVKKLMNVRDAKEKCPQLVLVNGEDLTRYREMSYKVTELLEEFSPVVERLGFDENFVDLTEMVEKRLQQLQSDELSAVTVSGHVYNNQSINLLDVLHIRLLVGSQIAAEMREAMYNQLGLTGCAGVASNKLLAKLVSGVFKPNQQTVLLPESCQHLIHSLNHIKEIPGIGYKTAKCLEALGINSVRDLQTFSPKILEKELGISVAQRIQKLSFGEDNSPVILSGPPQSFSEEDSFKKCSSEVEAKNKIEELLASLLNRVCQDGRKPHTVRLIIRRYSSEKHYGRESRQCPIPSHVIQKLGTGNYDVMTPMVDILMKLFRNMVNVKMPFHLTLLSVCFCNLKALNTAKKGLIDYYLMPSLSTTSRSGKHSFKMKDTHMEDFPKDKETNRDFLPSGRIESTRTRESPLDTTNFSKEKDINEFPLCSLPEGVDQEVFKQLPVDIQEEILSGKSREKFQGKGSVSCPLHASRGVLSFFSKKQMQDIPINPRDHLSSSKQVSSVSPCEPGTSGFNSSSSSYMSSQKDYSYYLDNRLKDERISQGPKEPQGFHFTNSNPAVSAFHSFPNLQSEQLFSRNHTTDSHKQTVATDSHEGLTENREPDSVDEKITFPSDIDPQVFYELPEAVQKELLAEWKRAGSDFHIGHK
Chain of DNA polymerase kappa (Homo sapiens) (Q9UBT6 whole entry, looked up): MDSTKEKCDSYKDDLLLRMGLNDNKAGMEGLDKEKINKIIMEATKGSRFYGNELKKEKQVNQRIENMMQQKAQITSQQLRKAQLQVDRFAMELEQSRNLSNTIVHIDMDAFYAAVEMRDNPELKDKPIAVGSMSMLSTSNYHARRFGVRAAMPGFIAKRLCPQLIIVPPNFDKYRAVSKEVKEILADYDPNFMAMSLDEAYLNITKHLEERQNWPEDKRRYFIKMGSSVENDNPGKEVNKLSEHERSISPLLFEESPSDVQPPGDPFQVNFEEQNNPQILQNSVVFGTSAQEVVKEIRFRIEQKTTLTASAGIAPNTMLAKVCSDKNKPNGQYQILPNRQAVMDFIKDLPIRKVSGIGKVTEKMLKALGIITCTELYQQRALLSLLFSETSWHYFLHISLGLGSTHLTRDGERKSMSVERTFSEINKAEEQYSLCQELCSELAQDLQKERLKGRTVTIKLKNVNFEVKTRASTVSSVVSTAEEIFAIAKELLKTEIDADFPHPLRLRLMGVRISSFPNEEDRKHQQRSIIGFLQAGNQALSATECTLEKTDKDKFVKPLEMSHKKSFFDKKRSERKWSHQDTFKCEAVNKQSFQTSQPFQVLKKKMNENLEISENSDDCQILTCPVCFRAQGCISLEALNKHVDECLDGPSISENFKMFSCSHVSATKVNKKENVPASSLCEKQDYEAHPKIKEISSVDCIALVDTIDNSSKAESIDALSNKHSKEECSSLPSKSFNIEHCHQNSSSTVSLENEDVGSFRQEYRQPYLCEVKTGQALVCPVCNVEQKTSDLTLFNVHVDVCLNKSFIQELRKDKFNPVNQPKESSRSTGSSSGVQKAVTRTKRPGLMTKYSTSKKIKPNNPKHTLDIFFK

For the compound `COc1ccc(N=Nc2nc3cc(Br)c(Br)cc3n2C)c(OC)c1`, the Potency result in [1], in test [2], in test [3] and in test [5] was “inactive” throughout. Moreover, the activation in [4] was 3.19% [at 17.1 µM, percent relative to cAMP agonist control]. Further, the activity change, negative = inhibition in [6] was 88.5% [at 30.8 µM]. Besides, the Potency in test [7] was 12.6 µM (active).

On to `Cc1cc(NS(=O)(=O)c2ccc(NC(=O)COc3c(C)cc(Br)cc3C)cc2)no1`, for which the Potency entry in test [1], in test [2], in test [3], in [4], in [5] and in [6] was “inactive” in each case. For the same compound, the Potency result in [7] was “inactive”.

On to `COCCn1c(N)c(C(=O)NCC2CCCO2)c2nc3ccccc3nc21` (configuration not stated), for which the activity change, negative = inhibition is -8.13% [at 17.2 µM] in test [8] and 8.7% [at 17.2 µM] in [9]. Also, the compound was classed as inactive in [10]. Further, the Potency in [11] is greater than 20.6 µM. In addition, the Potency result in test [2], in test [3], in test [4], in [5] and in test [6] was “inactive” in each case.

For the compound `Cc1[nH]n(-c2ncc(-c3ccccc3)s2)c(=O)c1C(c1ccc(Br)cc1)C(C#N)C#N` (configuration not stated), the Potency entry in [12], in test [3] and in test [5] was “inactive” in each case. For the same compound, the Potency in test [2] is 12.6 µM (active). For the same compound, the activation was 4.64% [at 17.1 µM, percent relative to cAMP agonist control] in [4] and 8.62% [at 30.8 µM] in test [7]. Also, in [6], the activity change, negative = inhibition was -9.33% [at 30.8 µM].

As for `COc1ccc(Br)cc1/C=N/Nc1ccc(S(=O)(=O)Nc2ccccc2C(=O)O)cc1[N+](=O)[O-]`, the Potency in test [13] is 37.7 µM (active); in test [14] it was 42.3 µM (active); in test [2] it was 25.1 µM (active). Also, the Potency entry in [3] and in [5] was “inactive” in each case. Further, the activation in test [4] was 0.546% [at 17.1 µM, percent relative to cAMP agonist control]; in test [7], 19% [at 30.8 µM]. In addition, the activity change, negative = inhibition in test [6] is -3.11% [at 30.8 µM].

As to `Cc1cc(=O)oc2ccc(OC(=O)CN3C(=O)c4cccc([N+](=O)[O-])c4C3=O)cc12`, the Potency result in [1], in test [2], in test [3], in test [4], in test [5] and in test [6] was “inactive” each time. Besides, the Potency result in test [7] was “inactive”.

In the case of `COc1cc(OC)c(-c2cc(C(=O)O)ccc2OC)c(OC)c1`, the Potency result in [1], in test [2], in test [3] and in test [5] was “inactive” throughout. For the same compound, the activation was 1.75% [at 17.1 µM, percent relative to cAMP agonist control] in test [4] and 38.4% [at 30.8 µM] in test [7]. Besides, the activity change, negative = inhibition in test [6] was -0.0153% [at 30.8 µM].

Turning to `COC(=O)C1=C(C(=O)OC)[C@@H]2N(Cc3ccccc3)c3ccccc3[C@@]23C[C@@H](C(=O)OC)N=C3N1`, the outcome in test [15], in test [16], in [17], in test [18] and in test [19] was inactive. In addition, the Potency entry in test [2], in [3] and in test [5] was “inactive” in each case. Moreover, in test [4], the activation was 0% [at 17.1 µM, percent relative to cAMP agonist control]. Further, the activity change, negative = inhibition in test [6] was 17% [at 30.8 µM].

Source of the values: PubChem BioAssay (NCATS).
